Experimental findings from the supplement of paper PMC9262897, “Low-cost anti-mycobacterial drug discovery using engineered E. coli” (Nature Communications, 2022) are described below.

Each structure is given as a SMILES string. Structures can show the parent of a compound that is named as a salt. ± gives the standard deviation of the averaged measurements.

The assay concerns E. coli TESEC Mtb Alr. The assay is described as follows: growth (OD600 after 10 h); higher = more growth (less inhibition). The following applies: compound 0.1 mM. The procedure: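 TESEC Mtb Alr E. coli, or the Alr+ wild-type control, in 384-well plates with Prestwick library compounds at 0.1 mM and 1% DMSO, across arabinose induction levels of 1E3 to 1E7 nM. Growth is read as OD600 after 10 h at 37 °C in triplicate biological replicates.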

Where [1] appears, read: arabinose 1000 nM, raw OD600 reference: median of DMSO wells 0.294, cell-free background 0.041.
Setting [2] is: arabinose 10000 nM, raw OD600 reference: median of DMSO wells 0.264, cell-free background 0.041.
[3] abbreviates: arabinose 100000 nM, raw OD600 reference: median of DMSO wells 0.201, cell-free background 0.041.
Where [4] appears, read: arabinose 1000000 nM, raw OD600 reference: median of DMSO wells 0.193, cell-free background 0.041.
[5] abbreviates: arabinose 10000000 nM, raw OD600 reference: median of DMSO wells 0.146, cell-free background 0.041.

With `COc1ccc2c(c1)N(C[C@H](C)CN(C)C)c1ccccc1S2` [Methotrimeprazine maleat salt], the growth runs as follows: under setting [1], 0.25 ± 0.015; under setting [2], 0.274 ± 0.015; under setting [3], 0.2 ± 0.0049; under setting [4], 0.139 ± 0.0095; under setting [5], 0.179 ± 0.002.
As for `CCN(CC)CCOC(=O)C1(c2ccc([N+](=O)[O-])cc2)CCCC1` [Nitrocaramiphen hydrochloride], the growth under setting [1] stood at 0.281 ± 0.0086; the growth under setting [2] was found to be 0.253 ± 0.0047; the growth under setting [3] amounted to 0.148 ± 0.0071; the growth under setting [4] was 0.147 ± 0.0043; the growth under setting [5] came out at 0.137 ± 0.0018.
On the same counts, the results for `CCCc1nn(C)c2c(=O)[nH]c(-c3cc(S(=O)(=O)N4CCN(C)CC4)ccc3OCC)nc12` [Sildenafil] are 0.235 ± 0.01, 0.275 ± 0.014, 0.186 ± 0.016, 0.1606 ± 0.00076 and 0.1693 ± 0.0008.
Consider `C[N+](C)(C)CCCCCC[N+](C)(C)C` [Hexamethonium dibromide dihydrate], for which the growth under setting [1] turned out to be 0.27 ± 0.018; the growth under setting [2] was 0.245 ± 0.0047; the growth under setting [3] stood at 0.191 ± 0.022; the growth under setting [4] came out at 0.1745 ± 0.00064; the growth under setting [5] was 0.138 ± 0.0063.
Regarding `CC(=O)Nc1ccc(CC(=O)O)cc1` [Actarit], the growth runs as follows: under setting [1], 0.291 ± 0.024; under setting [2], 0.259 ± 0.0053; under setting [3], 0.198 ± 0.015; under setting [4], 0.217 ± 0.0053; under setting [5], 0.136 ± 0.0042.
In the same order, the values of `CC(C)(C)CC(C)(C)c1ccc(OCCOCC[N+](C)(C)Cc2ccccc2)cc1` [Benzethonium chloride] are 0.0415 ± 0.0011, 0.0413 ± 0.0002, 0.0425 ± 0.0011, 0.04103 ± 0.00021 and 0.0418 ± 0.00044.
Take `NC(CO)C(=O)NNCc1ccc(O)c(O)c1O` (stereo not given) [Benserazide hydrochloride]: the growth was 0.246 ± 0.0069 under setting [1]; 0.224 ± 0.0028 under setting [2]; 0.205 ± 0.033 under setting [3]; 0.0994 ± 0.0023 under setting [4]; 0.124 ± 0.0056 under setting [5].
In the same order, the values of `Cc1nccn1CC1CCc2c(c3ccccc3n2C)C1=O` (stereo not given) [Ondansetron Hydrochloride] are 0.272 ± 0.0034, 0.252 ± 0.0038, 0.246 ± 0.0034, 0.304 ± 0.014 and 0.146 ± 0.0028.
